# Results: the supplement of paper PMC11417369
# ± gives the standard deviation of the averaged measurements. Over roughly 25,000 sequences, “ln(normalized median fluorescence intensity)” has its median near 8.6; the highest 2% begin near 10. The entries come from a sample that favours the highest values as a whole.
# Test system: PfAP2-EXP AP2 domain (GST-tagged)
# Test: gcPBM binding intensity (ln(normalized median fluorescence intensity)); higher = stronger DNA binding
# Method in brief: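 GST-tagged P. falciparum DNA-binding domains produced in E. coli were incubated for 1 h on an Agilent 4 × 180k array of primer-extended double-stranded 36-bp intergenic genomic probes with negative controls. Binding intensity is the highest Masliner-normalised natural-log median intensity across replicate spots of either probe orientation, with bound protein detected by Alexa488 anti-GST antibody at 488 nm.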
row,Sequence,gcPBM binding intensity (ln)
1,TTTTCTACATCTTGTTGTACGAAAAATAAAAAAAAT [XGTACX_site4620],8.72 ± 0.47
2,TTTGAGATGTGGTGTACACAAAATTAGGTACACATC [CACACA_site5773],8.92 ± 0.33
3,TTTTATTATTCTTCTCTCTTATATATATATATATAT [CACACA_negctrl_site646],10.2 ± 0.26
4,CCCCCCCACGAACACACACACATACATACCACATAT [CACACA_site7149],10.41 ± 0.028
5,TTTATTATTATATTATTTTAATTTTTCTTTAGTACA [GTGCAC_negctrl_site392],8.29 ± 0.32
6,AAAAAATGGATGATCACACACTTCATAAAAATTGCA [CACACA_site5256],8.46 ± 0.49
7,TCTTACGGATTCATTGTGCACATATATATATATATA [GTGCAC_site9896],10.2 ± 0.45
8,AATTAAATTATAAGCACACACATATATATATATATA [CACACA_site3351],10.2 ± 0.32
9,TTTTAAAACAATGAGATTCCTTTCTTTTTTTCTTTT [CACACA_negctrl_site1320],7.96 ± 0.59
10,ATTTGTTCATTTGGTTGTACATAATTTATTTTTATA [XGTACX_site785],8.75 ± 0.33
11,TATTCCCCCCAACACACACACACACCGACATACCAC [CACACA_site8723],10.2 ± 0.23
12,CATTTCTATATAAGCACACACGTGGAATTTTTTTTT [CACACA_site5537],8.7 ± 0.26
13,ATATTATGAAGGGATATTTTCAAAAATATTAGGAGA [CACACA_negctrl_site942],8.64 ± 0.41
14,GTTACATACATATACACACACATATATATATATATA [CACACA_site901],9.99 ± 0.35
15,TCATAAATTAAACAAACACACACGTTCTTTTATTTA [CACACA_site713],8.38 ± 0.33
16,TATATTATGACCACCACACACCTATACACATAACAT [CACACA_site7199],8.88 ± 0.43
17,ATATATATATATATATGTACATATGTTAGGATCAAA [XGTACX_site8626],10.2 ± 0.33
18,TATATATATATATATACACACATATATATAAATATA [CACACA_site2035],10.2 ± 0.26
19,TTATATTATTTTTATACATGCATTTCTATATATTTT [TGCATGCA_site164],9.2 ± 0.3
20,GGAACAAATAATATCACACATATATATATATATATA [CACACA_site5670],10.3 ± 0.23
21,AAATATATATATATATGTACACACACACATATAAAT [XGTACX_site847],8.5 ± 0.3
22,AATAAATTATATATCACACATATATATTTATATTTA [CACACA_site5964],8.13 ± 0.23
23,AAAAAAAAAAAAAAATGTACATATATATAAATAAAA [XGTACX_site5574],8.51 ± 0.45

row,Sequence,gcPBM binding intensity (ln)
1,AAATTAATATTATGTGCATGCACAAAGAGGAACGAC [TGCATGCA_site754],10.7 ± 0.18
2,TAATTATTTTCGGTACGTACTAATGTATATATAATT [XGTACX_site3895],8.67 ± 0.42
3,TATAAATATATATATACACACACATACACAAAAAAA [CACACA_site9191],8.96 ± 0.54
4,AAAATAATAAATAAATGTACATATATATATATATAT [XGTACX_site3078],10.2 ± 0.47
5,TACATTTTTATTTTTACACACATATATATATATATA [CACACA_site1021],10.1 ± 0.31
6,TGAAGGATATATTCCGTGCACATATAAATATATACA,8.735 ± 0.007
7,TGTGTATATTATATGTGTACATATCAATGTTTATAT [XGTACX_site1885],8.61 ± 0.26
8,GTACACATATAGTAATAATTTTATTATATTTTTTTG [CACACA_negctrl_site843],8.46 ± 0.3
9,TATATAAATATACACCCACACACATATATATATATA [CACACA_site9247],10.2 ± 0.26
10,AAAAAAAAAAAATATACACACACATATATATATATA [CACACA_site9123],10 ± 0.45
11,AATTAAAAAATTATCACACATATATATATATATATA [CACACA_site5789],10.3 ± 0.52
12,TTTCTTATTTTGGATTGTACGTATATTTTTCATTTT [XGTACX_site224],8.93 ± 0.38
13,TGGATTTTGTATTAATGTACATATATATATATATAT [XGTACX_site4442],10.2 ± 0.51
14,TTAAATGTTATATATTGTACATATAATATATGTATT [XGTACX_site1492],8.27 ± 0.19
15,AATACATTTATGAGCTGTACACATTTATTTGAGCTA [XGTACX_site7695],8.51 ± 0.27
16,AAATTATAATATAATACACACATAAAAAAAAAATCA [CACACA_site3634],8.6 ± 0.43
17,AAATATTTTTTAATTGTTCACTTGGTGGATCATTAA [CACACA_negctrl_site922],8.28 ± 0.28
18,ATTATATAGAATTGTACATGCGAATTGTATAACGAT [TGCATGCA_site125],9.31 ± 0.57
19,TTATCATTTTAAATCACACACATATATAAATATGTA [CACACA_site7359],8.28 ± 0.35
20,TATGTATATATATATATATATATATATATATATATA [TGCATGCA_negctrl_site491],10.1 ± 0.66
21,TTATTCTTTAACTAAAATTATATATATATATTATAC [CACACA_negctrl_site1597],8.38 ± 0.34
22,ATATATTTTTTAAATTTAAAAATTATAAAATTTATA [TGCATGCA_negctrl_site36],8.16 ± 0.45
23,TTTTCATTTTTCTTTACACACATATATATATATATA [CACACA_site2236],10.2 ± 0.31

row,Sequence,gcPBM binding intensity (ln)
1,TAATTTTTTTTAATAACACACATATATATATATATA [CACACA_site813],10.47 ± 0.042
2,TTTTTTTTTTTTAATACACACATATTTATATTTATT [CACACA_site7802],8.44 ± 0.3
3,GTATAATATTCATATTCACACATTAAAATATATTTA [CACACA_site4879],8.49 ± 0.49
4,AAAAAAAAAAAAAAAACACACATATATATATATATA [CACACA_site2436],10.4 ± 0.11
5,ATATATATATATAGTGCACACATATAAAATATATAT [CACACA_site8884],10.29 ± 0.021
6,ATATATGCATATATATGTACATATATATATATATAT [XGTACX_site7403],9.93 ± 0.4
7,CACTTAACACAAGAGTGTACACATATATATATATAT [XGTACX_site686],10.1 ± 0.53
8,AAGACAATATATGCAGTGCATATACATACATATATA,8.65 ± 0.25
9,TATATTTTACTCTTCACACATATACTCAATTTATAT [CACACA_site5357],8.94 ± 0.31
10,AATAAATAAGCAACATGTACATACAAATATATACAT [XGTACX_site8529],8.48 ± 0.35
11,TTTTTATAAAAATGAACACACACATATATATATATA [CACACA_site9160],10.2 ± 0.4
12,AAAAAAAAAAAACACACACACACACTAATATATAAA [CACACA_site8302],8.47 ± 0.56
13,TATATATAGAAACACACACACACATATATATATATT [CACACA_site2539],8.73 ± 0.67
14,ATATATATATATATATGTACACATAAAAAGAAAGAA [XGTACX_site1603],10.2 ± 0.21
15,TAAATATATATATAAGTGCATTATATATATATATAA,8.58 ± 0.028
16,AAAAAAAAAAAAAAAAAAAAAAAAAAATATATATAT [CACACA_negctrl_site271],9.795 ± 0.049
17,ATATATATTATGTGTGTGCACTTTTGTTATTATTAT,9 ± 0.33
18,TTTAATATGTATTTTTTTTTTTTTTTTTTTTTTTTT [XGTACX_negctrl_site440],9.06 ± 0.085
19,TGTTGTTACAGATATACACACATATATATATTATAT [CACACA_site5342],8.55 ± 0.41
20,ACATGTATACTTTTTACGAAAAAAAAAAAAAAAAAA [CACACA_negctrl_site1638],8.09 ± 0.45
21,TTTTTTTTATTTTGTTGTACGCTTATTTGTATATAT [XGTACX_site7325],8.95 ± 0.45
22,ATATAGAACACCTGTGCATGCAAGTGCTAAAAAATT [TGCATGCA_site213],10.175 ± 0.007
23,AGTTTAATTTTGTATACACACATTTGAATTATTAAT [CACACA_site7625],8.77 ± 0.5

row,Sequence,gcPBM binding intensity (ln)
1,TTTTTTTTTTTTTTTTTTAAACACCTCAAAAAAAAA [CACACA_negctrl_site807],8.04 ± 0.36
2,TATTAAATATTGTAATGTACATATATAATATAATAT [XGTACX_site1809],8.53 ± 0.17
3,TTTTTCTTTTTTACAGTGCATAAATATATGTATTGT [GTGCAC_site9399],8.61 ± 0.32
4,CATTTATATATATACACACACACAAAAAAAAAAAAA [CACACA_site2645],8.44 ± 0.49
5,AAATAAATAATTTAATGTACATATATAATATATATA [XGTACX_site1831],8.5 ± 0.11
6,AATATACAAAATAAATAAAATATATATATATATATA [CACACA_negctrl_site216],10.2 ± 0.28
7,ATAAATATAAATATATGTACATATATATATATATAT [XGTACX_site7433],10.2 ± 0.15
8,AAAAAAAAAAAGCACACACACATATGCGTATATATA [CACACA_site954],8.49 ± 0.57
9,ATTAAAATATAAGTCACACATATATATATATATATA [CACACA_site6145],10.2 ± 0.33
10,TACAAAAAAATAAAAAAAATTAAATAAATAAATATA [CACACA_negctrl_site45],8.17 ± 0.37
11,TATAATTATATTTGGAGTACAAATTTTTTTTTTTTT [XGTACX_site7494],8.3 ± 0.32
12,ATATATATATATATATGTACACATATATGTGTTTGT [XGTACX_site62],10.1 ± 0.26
13,CAAAATAAAAAATTCACACACATATATATATATATA [CACACA_site2088],10.2 ± 0.38
14,AATATAATATACATATGTACATATATATATATATAT [XGTACX_site8218],10 ± 0.32
15,ACATTCACAAAATTTTGTACACATATATATATATAT [XGTACX_site3518],10 ± 0.26
16,ATGTAGATATATATCTGTACGTATATGTAAATATTA [XGTACX_site1516],8.72 ± 0.35
17,ATATATATATATATATGTACTTATTAAGATTAAAAA [XGTACX_site61],10.2 ± 0.2
18,TATATAAACCCGTACACACACATATATGTATATATA [CACACA_site3507],8.91 ± 0.25
19,ATATAAATATAGTGTGCACACACATAATATATATAT [CACACA_site8713],9.38 ± 0.057
20,GTATATATTTTGTATTCATTTGTCACATATAATAGA [CACACA_negctrl_site506],8.69 ± 0.5
